Rv3671c inh: Rv3671c serine protease inhibitors, primary screen, biochemical, fluorescence polarization, M. tuberculosis H37Rv; P9WHR9; inhibition, % at 5.96 µM; 320,000 compounds, 0.048% hits; AID 2606, 2010; in the data active means inhibition above about 38%;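 further: extracellular domain of Rv3671c used as enzyme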
RecA splice inh: Mtb RecA intein splicing inhibitors, primary screen, biochemical, fluorescence, HTS | cell-free RecA intein splicing | Protein RecA (Mycobacterium tuberculosis (strain ATCC 25618 / H37Rv)), P9WHJ3 | inhibition, % (concentration not given with the values) | 290,000 compounds, 0.75% hits; in the data active means inhibition above about 30%
GDH-TPI counter-1: GDH-TPI coupling enzyme inhibitors, primary screen, artefact control for M. tuberculosis FBA inhibitor project, biochemical, absorbance, full deck; GDH-TPI coupled enzyme counterscreen, NADH absorbance; inhibition, % at 4.8 µM; 360,000 compounds, 1.2% hits; AID 588335, 2011; in the data active means inhibition above about 30%
BH1578 lux ind: inducers of Vibrio cholerae quorum light production without autoinducers, primary screen, BH1578 luxS cqsA deficient, single point | 350,000 compounds, 0.16% hits | activation, % at 18.7 µM | V. cholerae BH1578 lux reporter, luminescence, 6 h | AID 588436, 2011; in the data active means activation mostly above about 9.7%, no sharp cut-off
UGM FP inh: M. tuberculosis UGM enzyme inhibitors, primary screen, biochemical, fluorescence polarization, single point. UDP-galactopyranose mutase (Mycobacterium tuberculosis (strain ATCC 25618 / H37Rv)), …. purified UGM, fluorescence polarization probe displacement. inhibition, % at 10 µM. 320,000 compounds, 0.06% hits; in the data active means inhibition above about 10%, passing the limit was not always enough
Mtb FBA inh: Mtb FBA enzyme inhibitors, primary screen, biochemical, fluorescence, strain H37Rv; 360,000 compounds, 2.3% hits; purified M. tuberculosis FBA, fluorescence read-out; inhibition, % at 1 µM; Fructose-bisphosphate aldolase (Mycobacterium tuberculosis (strain ATCC 25618 / H37Rv)), …
Target sequence (P9WQA3 whole entry, looked up): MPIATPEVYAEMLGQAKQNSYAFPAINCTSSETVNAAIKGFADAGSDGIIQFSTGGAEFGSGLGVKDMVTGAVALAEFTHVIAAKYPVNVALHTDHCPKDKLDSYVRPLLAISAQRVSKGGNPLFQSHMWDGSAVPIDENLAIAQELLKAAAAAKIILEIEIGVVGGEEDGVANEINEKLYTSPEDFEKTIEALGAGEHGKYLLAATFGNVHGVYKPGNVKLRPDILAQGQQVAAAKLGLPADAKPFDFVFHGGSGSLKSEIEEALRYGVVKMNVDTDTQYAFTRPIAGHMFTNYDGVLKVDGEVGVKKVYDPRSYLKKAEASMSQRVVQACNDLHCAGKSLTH
Mtb FBA confirm: M. tuberculosis aldolase blockers, biochemical, fluorescence, strain H37Rv, confirmation; shares compounds with Mtb FBA inh; purified M. tuberculosis FBA, fluorescence read-out; inhibition, % at 1 µM; 5,600 compounds, 78% hits; AID 651616, 2012
GDH-TPI counter-2: GDH-TPI coupling enzyme inhibitors, artefact control for M. tuberculosis FBA inhibitor project, biochemical, fluorescence, high throughput; shares compounds with Mtb FBA inh; GDH-TPI coupled enzyme counterscreen; inhibition, % at 1 µM; 5,600 compounds, 81% hits; AID 652141, 2013; in the data active means inhibition above about 10%
GDH-TPI DR: GDH-TPI coupling enzyme inhibitors, dose response, artefact control for M. tuberculosis FBA inhibitor project, biochemical, fluorescence, IC50 | IC50, µM | shares compounds with Mtb FBA inh | AID 652145, 2013 | GDH-TPI coupled enzyme assay, artifact counterscreen | 170 compounds, 79% hits; call rule not given here
Large screens that a line does not name were inactive (follow-up assays come after a bar, where shown). This is a sample that favours compounds with a hit; in the whole collection about 4.1% have one here. Unless noted, no stated cut-off is given here; in the data, active means inhibition above about 27%; inactive means the rest.

CCOC(=O)C1=CC[C@@H](c2ccccc2)N(S(=O)(=O)c2ccc(C)cc2)[C@H]1/C=C/c1ccccc1	none (no result: Rv3671c inh, RecA splice inh, GDH-TPI counter-1, BH1578 lux ind, UGM FP inh)
CC(C)c1ccc(NC(=O)[C@@H]2CCC(=O)N2C2OC(=O)c3ccccc32)cc1 (some centres not stated)	none
COc1cc2ccccc2cc1C(=O)OCC(=O)N1CCOCC1	Mtb FBA inh 52 (no result: BH1578 lux ind) | Mtb FBA confirm 180 | GDH-TPI counter-2 156
CN(C(=O)COC(=O)c1ccccc1NCCO)C1CCS(=O)(=O)C1 (configuration not stated)	Mtb FBA inh 103 | Mtb FBA confirm 124 | GDH-TPI counter-2 93
CCOC(=O)c1ccc(-c2ccc3c(=O)c4ccccc4n(C)c3c2)cc1F	Mtb FBA inh 57 | Mtb FBA confirm 133 | GDH-TPI counter-2 117
COc1ccccc1/C=C/C=N/NC(=O)Cc1cccn1C	GDH-TPI counter-1 51, Mtb FBA inh 78 | Mtb FBA confirm active | GDH-TPI counter-2 active
CCN(CC)CCNC(=O)c1cc(-c2ccco2)nc2ccccc12	Mtb FBA inh 82 | Mtb FBA confirm 152 | GDH-TPI counter-2 129
CCN1CCN(C(=O)c2ccc3nc(-c4ccccc4)c(-c4ccccc4)nc3c2)CC1	Mtb FBA inh 44.1 | Mtb FBA confirm 128.8 | GDH-TPI counter-2 91.0
CCc1ccc(N=C2NC(=O)/C(=C/c3ccc(OCC(=O)O)c(OC)c3)S2)cc1	none (no result: Rv3671c inh, UGM FP inh)
CC(=O)N1c2ccc(S(=O)(=O)N3CCC(C(=O)Nc4cccc(Cl)c4)CC3)cc2CC1C (configuration not stated)	none
CC1(C)Cc2nc(N)c(C(=O)NCCO)cc2CO1	Mtb FBA inh 98 | Mtb FBA confirm active | GDH-TPI counter-2 active
COc1cccc(NC(=O)NNC(=O)COc2ccc3ccccc3c2)c1	Mtb FBA inh 37 | Mtb FBA confirm active | GDH-TPI counter-2 active
C/C(CC(=O)NCc1ccccc1Cl)=N/NC(=O)c1ccccn1	none
Cc1cc(Nc2c(C)n(C)n(-c3ccccc3)c2=O)n2c(nc3ccccc32)c1C#N	none
CCOc1ccc(CCNC(=O)COc2cccc(-n3cnnn3)c2)cc1OCC	none
Cc1ccc(S(=O)(=O)N2CCC(C(=O)OCC(=O)N3CCCC3=O)CC2)cc1C	none
Clc1ccccc1-c1nnc2sc(-c3ccc4c(c3)OCO4)nn12	Mtb FBA inh 27.6 | Mtb FBA confirm active | GDH-TPI counter-2 active
N=c1c(C(=O)NCCc2ccccc2)cc2c(=O)n3ccccc3nc2n1Cc1ccco1	Mtb FBA inh 30.4 | Mtb FBA confirm active | GDH-TPI counter-2 162.7
Cc1ccccc1Nc1nc(N)c2ccccc2n1	none
COc1ccc(C2Nc3ccccc3C(=O)N2c2ccccc2)cc1CN1CCOCC1 (configuration not stated)	Mtb FBA inh 44.8 | Mtb FBA confirm inactive | GDH-TPI counter-2 inactive
CCOCCCNC(=O)c1oc2ccc3c(c2c1C)C(O)CC(C)(C)O3 (configuration not stated)	Mtb FBA inh 33.4 (no result: Rv3671c inh) | Mtb FBA confirm 34.5 | GDH-TPI counter-2 24.9
COc1c(F)cc2[nH]c3c(c2c1F)CCNC3=O	Mtb FBA inh 38.4 | Mtb FBA confirm active | GDH-TPI counter-2 176.4
CCC(C)c1c(N)n(S(=O)(=O)c2ccc(C)cc2)oc1=O (configuration not stated)	none (no result: Rv3671c inh, RecA splice inh, UGM FP inh)
CCn1cc(/C=C(\NC(=O)c2cc(OC)c(OC)c(OC)c2)C(=O)NCCN2CCOCC2)c2ccccc21	none
Fc1cccc2sc(Nc3nnc(-c4ccco4)o3)nc12	Mtb FBA inh 33 | Mtb FBA confirm 198 | GDH-TPI counter-2 166
Cc1ccccc1OCC(=O)OC(C)C(=O)NC1CCCC1 (configuration not stated)	none (no result: RecA splice inh)
CCc1nc(NCCN2CCOCC2)c2oc3ccccc3c2n1	none
Cc1cc(C)n2nc(SCC(=O)Nc3ccc(F)cc3[N+](=O)[O-])nc2n1	none (no result: RecA splice inh)
CCC(C)n1c(O)c(/C=N/Nc2ccccc2)c(=O)[nH]c1=S (configuration not stated)	none
CCO[C@@H]1c2c(ccc3ccc(=O)oc23)OC(C)(C)[C@H]1O	Mtb FBA inh 56 (no result: RecA splice inh) | Mtb FBA confirm inactive | GDH-TPI counter-2 inactive | GDH-TPI DR 2.9
O=C1c2ccccc2C(=O)N1CC(O)COc1cccc2ccccc12 (configuration not stated)	none (no result: Rv3671c inh, RecA splice inh, GDH-TPI counter-1, BH1578 lux ind, UGM FP inh)
CNc1ccccc1C(=O)OCC(=O)N1CCc2ccccc2C1	Mtb FBA inh 63 (no result: Rv3671c inh, RecA splice inh, UGM FP inh) | Mtb FBA confirm inactive | GDH-TPI counter-2 inactive
O=c1[nH]c2c(oc3ccccc32)c(=O)n1Cc1ccccc1	none (no result: Rv3671c inh)
COc1cc(C(=O)N/N=C/c2coc3ccc(Cl)cc3c2=O)ccc1O	none
Fc1cccc(NC(=S)Nc2cccc3ccccc23)c1	Mtb FBA inh 67 | Mtb FBA confirm active | GDH-TPI counter-2 active
COc1ccc2nc3oc(C(=O)N4CCN(c5cccc(C(F)(F)F)c5)CC4)cc3cc2c1	none (no result: BH1578 lux ind)
COc1ccc(-c2oc3cccnc3c2/C=C/c2ccc(OC)c(OC)c2)cc1	Mtb FBA inh 94 | Mtb FBA confirm active | GDH-TPI counter-2 195
N#Cc1c(-c2ccccc2)[nH]c(=O)[nH]c1=O	none
CCC1Oc2ccccc2C(=O)N(CC(=O)c2ccc3c(c2)OCCO3)C1=O (configuration not stated)	none
CCn1c(SCC(=O)Nc2ccccc2)nnc1-c1cccs1	none
CCCc1cc(NCCCN2CCOCC2)n2c(nc3ccccc32)c1C#N	Mtb FBA inh 100.8 | Mtb FBA confirm 53.7 | GDH-TPI counter-2 41.2
Nc1c(C(=O)N/N=C/c2ccc(Cl)cc2)cnn1-c1ccccc1	none
CCOc1ccc2nc(S(=O)(=O)NC(=O)C3(C)CCN3C(=O)CCc3cccs3)sc2c1 (configuration not stated)	none (no result: Rv3671c inh, RecA splice inh, UGM FP inh)
O=C(COC(=O)CCSc1ccccc1)Nc1ccccc1Br	none (no result: RecA splice inh)

Source: PubChem (several laboratories)
